Screening data from PubChem BioAssay.
Most compounds without a hit are left out; they make up all but 4.1% or so of the library.
PRMT1 FP inh = PRMT1 methyltransferase inhibitors, primary screen, biochemical, fluorescence polarization. recombinant PRMT1, activity-based probe fluorescence polarization. inhibition, % at 2.79 µM. hit rate 1.3% among 370,000. AID 652257, 2013;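 active = inhibition above about 21% made by adding two undisclosed values, limit read from the data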
Target sequence (Q99873 whole entry, looked up): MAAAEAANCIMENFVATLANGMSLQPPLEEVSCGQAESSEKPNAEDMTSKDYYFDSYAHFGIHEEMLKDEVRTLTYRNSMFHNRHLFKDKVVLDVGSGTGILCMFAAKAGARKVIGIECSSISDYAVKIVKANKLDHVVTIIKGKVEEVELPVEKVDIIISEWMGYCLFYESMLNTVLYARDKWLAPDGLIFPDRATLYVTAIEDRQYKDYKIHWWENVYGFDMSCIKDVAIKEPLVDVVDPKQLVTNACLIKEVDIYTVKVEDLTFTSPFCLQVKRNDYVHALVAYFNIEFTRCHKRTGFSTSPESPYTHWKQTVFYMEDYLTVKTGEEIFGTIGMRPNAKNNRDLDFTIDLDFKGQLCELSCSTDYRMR
UHRF1 binding = UHRF1 methylated DNA binding inhibitors, primary screen, counter-screen for MBD2 inhibitor project, biochemical, TR-FRET, human UHRF1, single concentration; E3 ubiquitin-protein ligase UHRF1 (Homo sapiens), Q96T88; UHRF1 binding to methylated oligo; inhibition, % at 4.4 µM; hit rate 0.75% among 370,000; AID 687016, 2013; in the data active = inhibition above about 21%;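 note: UHRF1 SRA domain binding a hemimethylated CpG hairpin DNA probe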
rCAG binder = binders of r(CAG) RNA repeats, primary screen, biochemical, fluorescence. r(CAG) RNA repeat, TO-PRO-1 dye displacement fluorescence. inhibition, % at 3 µM. hit rate 1.3% among 370,000;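 active = inhibition above the plate cutoff, the mean of all test compounds on that plate plus 3 SD, cut at about 35% in these data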;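 note: higher means more dye released from RNA so lower well fluorescence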
LEDGF integ inh = blockers of LEDGF/p75-dependent integrase strand transfer – biochemical, TR-FRET, high throughput, primary screen; HIV-1 integrase (with human LEDGF/p75); TR-FRET IN-LEDGF/p75 DNA integration, Eu/Cy5; inhibition, % at 3.7 µM; hit rate 0.64% among 370,000;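 active = inhibition above the screen-wide mean plus 3 SD, cut at about 13% in these data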;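 note: signal is the Cy5 over europium emission ratio at 671 and 618 nm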
MBD2 DNA inh = inhibitors of MBD2 binding to methylated DNA, primary screen, biochemical, TR-FRET, DNA-binding domain, human; AID 686964, 2013; MBD2 binding to methylated oligonucleotide; hit rate 0.31% among 370,000; inhibition, % at 4.4 µM; in the data active = inhibition above about 13%
ABHD5-PLIN5 inh = ABHD5-PLIN5 interaction inhibitors, primary screen, cell lysate, split luciferase complementation, luminescence | Split G. princeps luciferase complementation, 4 h | AID 602281, 2012 | Perilipin-5 (Homo sapiens) + 1-acylglycerol-3-phosphate O-acyltransferase ABHD5 (Homo … | inhibition, % at 4 µM | hit rate 0.78% among 360,000;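 active = inhibition above the mean inhibition across every tested compound plus 3 SD, cut at about 22% in these data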
PRMT1 inh conf = PRMT1 methyltransferase inhibitors, confirmation, biochemical, fluorescence polarization, triplicate. recombinant His-PRMT1, activity-based probe fluorescence polarization. hit rate 42% among 3,300. inhibition, % at 2.79 µM. shares compounds with PRMT1 FP inh;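 active = mean inhibition across replicates above the hit cutoff derived for the earlier primary screen, cut at about 22% in these data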
Large screens that a line does not name were inactive (follow-up assays come after a bar, where shown).

O=C(NC(Cc1c[nH]c2ccccc12)C(=O)OCC(=O)c1cccc2ccccc12)c1cccs1 (centres undefined)	PRMT1 FP inh 50.3 | PRMT1 inh conf inactive
COc1cc(C(=O)NCc2nnc(SCC(=O)Nc3nc4ccccc4s3)o2)cc(OC)c1OC	PRMT1 FP inh 65 | PRMT1 inh conf inactive
CCN1CCN(C(=S)c2ccc(SC)cc2)CC1	PRMT1 FP inh 32 | PRMT1 inh conf inactive
O=C(C(=O)N1CCC(CNS(=O)(=O)c2ccc(F)c(F)c2)CC1)c1cc2ccccc2o1	none (no result: ABHD5-PLIN5 inh)
Cc1ccc(S(=O)(=O)c2nc(S(C)(=O)=O)sc2N2CCC(C)CC2)cc1	PRMT1 FP inh 27.6 | PRMT1 inh conf inactive
COc1ccc(-c2c[n+](CC(=O)N3c4ccccc4Sc4ccccc43)c3n2CCC3)cc1	none
CCCCCCCCN1C(=O)[C@@H](CC(=O)NCc2ccc(OC)c(OC)c2)C[C@@]2(C(=O)OC)C1=C[C@H](C(C)C)O[C@@H]2C1CC1	none (no result: ABHD5-PLIN5 inh)
O=C(Nc1ccc(Cl)cc1)C(Cl)C(=O)c1ccccc1 (centres undefined)	PRMT1 FP inh 77.5 | PRMT1 inh conf 78.4
C=CCN1[C@H](C)COc2cc(F)ccc2S1(=O)=O	none (no result: ABHD5-PLIN5 inh)
O=C(O)c1ccc(NS(=O)(=O)c2ccc(NC(=O)c3ccccc3Cl)cc2)cc1	none
COc1ccc(/C=C/C(O)=C2/C(=O)N(C)C3(C)CC2c2ccccc2O3)cc1 (centres undefined)	none
C[C@H](CO)N1C[C@H](C)[C@H](CN(C)S(=O)(=O)c2cccs2)Oc2ncc(Br)cc2C1=O	none (no result: ABHD5-PLIN5 inh)
CCC(C(=O)O)N1C(=O)/C(=C/c2cccn2C)SC1=S (centres undefined)	none
S=c1[nH]nc(-c2cccc(Cl)c2)n1/N=C/c1ccc(-c2ccccc2Br)o1	none
CCOC(=O)c1c(-c2ccc(C)o2)csc1NC(=S)NC(=O)c1ccccc1Br	PRMT1 FP inh 55 | PRMT1 inh conf inactive
C#CCNC(=O)c1cc(-c2ccccc2)sc1N	PRMT1 FP inh 27.3 | PRMT1 inh conf inactive
NC1=NC(=O)CC(C(=O)NCc2ccccc2)S1 (centres undefined)	PRMT1 FP inh 36 | PRMT1 inh conf inactive
CC(=O)Nc1ccc(-c2csc(NNC(=O)c3ccccc3)n2)cc1	PRMT1 FP inh 26 | PRMT1 inh conf inactive
Cc1ccc(CN2CCNC(=O)C2CC(=O)NCCCn2nnc3ccccc32)cc1 (centres undefined)	none
COc1ccc(OC)c(-n2c(-c3cc(-c4ccc(F)cc4)n[nH]3)n[nH]c2=S)c1	PRMT1 FP inh 35.5 | PRMT1 inh conf inactive
O=C(Cc1ccccc1)Nc1nc(=O)c2ccccc2s1	PRMT1 FP inh 47.9 | PRMT1 inh conf inactive
FC(F)(F)c1ccccc1CN1CCCc2nc(-c3ccc(Br)cc3)ccc21	none (no result: ABHD5-PLIN5 inh)
O=S(=O)(Nc1nc2ccccc2nc1NCc1ccco1)c1ccc(Cl)cc1	none
CC(=NNC(=S)N1CCCCCC1)c1cccc2cccnc12	PRMT1 FP inh 25.6 | PRMT1 inh conf inactive
CC(C)C(=O)Nc1cc(S(=O)(=O)N2CCOCC2)ccc1N1CCCCC1	none
O=C(CCn1nnc(-c2cccs2)n1)N1CCCCC1	none (no result: ABHD5-PLIN5 inh)
Nc1c(C(=O)Nc2ccccc2)sc2nc(-c3cccnc3)ccc12	PRMT1 FP inh 39.6 (no result: ABHD5-PLIN5 inh) | PRMT1 inh conf inactive
O=C(NN1C(=O)/C(=C/c2cccs2)SC1=S)c1cccnc1	PRMT1 FP inh 26.6 | PRMT1 inh conf inactive
COc1ccc(NC(=O)c2nc(S(=O)(=O)Cc3cccc(C)c3)ncc2Cl)c(OC)c1	none
O=C(N1CCOCC1)N1CC[C@H]2[C@H](CCCN2Cc2ccccc2)C1	none (no result: ABHD5-PLIN5 inh)
CCOc1ccc(N2C(=O)CC(NCc3ccc(F)cc3)C2=O)cc1 (centres undefined)	PRMT1 FP inh 54.8 | PRMT1 inh conf inactive
CCOc1cccc(-c2nn3c(-c4cccc(C)c4)nnc3s2)c1	none (no result: ABHD5-PLIN5 inh)
CC1CC1C(=O)Nc1nc(-c2cccs2)c(-c2cccs2)s1 (centres undefined)	PRMT1 FP inh 27.2 | PRMT1 inh conf inactive
Cc1cc(Oc2cccnc2)ccc1NC(=O)CCc1c[nH]c2ccccc12	none (no result: ABHD5-PLIN5 inh)
Cn1cnnc1SCC(=O)c1cc2ccccc2o1	none
Cc1ccc(C(=O)Nc2ncc3c(n2)CC(c2ccco2)CC3=O)cc1 (centres undefined)	PRMT1 FP inh 33 | PRMT1 inh conf inactive
CC(C)CCn1nnnc1C(c1ccccc1)N1CCC(C(N)=O)CC1 (centres undefined)	none
COC(=O)[C@H](C)N(CCc1cn(Cc2ccccc2)nn1)S(=O)(=O)c1ccccc1Br	none (no result: ABHD5-PLIN5 inh)
CCCCCCOc1ccc(N2C(=O)CC(NCCc3ccc(S(N)(=O)=O)cc3)C2=O)cc1 (centres undefined)	PRMT1 FP inh 41.8 | PRMT1 inh conf inactive
CCc1ccccc1N1CSC2=C(C#N)C(c3ccccc3F)CC(=O)N2C1 (centres undefined)	PRMT1 FP inh 54 | PRMT1 inh conf 42
O=C(NCc1cccs1)[C@@H]1CSC2c3ccccc3C(=O)N21 (some centres undefined)	PRMT1 FP inh 26 | PRMT1 inh conf 34
O=C(CCNC(=O)c1ccco1)NCCc1ccc(Cl)cc1	PRMT1 FP inh 47 | PRMT1 inh conf inactive
CSc1ccc(C(=S)N2CCN(Cc3ccccc3)CC2)cc1	PRMT1 FP inh 32 | PRMT1 inh conf 38
CCN(C(=O)COC(=O)/C=C/c1ccc(OC)c(OC)c1)c1c(N)n(Cc2ccccc2)c(=O)[nH]c1=O	none
Cn1nnnc1SC1CC(=O)N(c2ccccc2)C1=O (centres undefined)	PRMT1 FP inh 55.9 | PRMT1 inh conf 74.8
O=C1NC(=O)/C(=C/c2cccc3ccccc23)S1	none
CC(=O)CCC(=O)OCC(=O)Nc1ccc(SC(F)F)cc1	PRMT1 FP inh 27.4 | PRMT1 inh conf 24.2
CN(c1ccc(NC(=O)CCc2c[nH]c3ccccc23)cc1)c1ccccn1	none (no result: ABHD5-PLIN5 inh)
Cc1cccc(S(=O)(=O)NC(=O)C2(C)CCN2C(=O)C2(c3ccc(Cl)cc3)CC2)c1 (centres undefined)	none
CCOc1ccc2nc(SC3CC(=O)N(c4cccc(OC)c4)C3=O)sc2c1 (centres undefined)	PRMT1 FP inh 38.4 | PRMT1 inh conf 25.6
CCSc1nc(=S)cc(C)[nH]1	PRMT1 FP inh 69.2 | PRMT1 inh conf 41.2
COc1ccc(-c2nc3c(s2)CN(S(C)(=O)=O)CC3)cc1OC	PRMT1 FP inh 35.1 | PRMT1 inh conf inactive
COC(=O)C1=CC(=O)C=C(OC)[C@@]12Oc1cc(C)cc(OC)c1C2=O	PRMT1 FP inh 88.4 (no result: ABHD5-PLIN5 inh) | PRMT1 inh conf 84.5
